Results published in paper PMC11006913.
Where a chain is given by its changes, count along the chain named.

Columns and labels:
Assay in all cases: PBM; 200 nM protein, PBS
Settings in all cases: dsDNA, one strand shown
NKX2-5 [1] = biological target: NKX2-5 (Homo sapiens, UniProt P52952 125-210, R139K)
NKX2-4 [2] = biological target: T1, NKX2-4 (Homo sapiens, UniProt Q9H2Z4 175-261, P217L)
T1 sequence: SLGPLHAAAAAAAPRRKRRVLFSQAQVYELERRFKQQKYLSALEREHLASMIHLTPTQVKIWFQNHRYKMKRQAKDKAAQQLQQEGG

NKX2-4 [3] = biological target: T2, NKX2-4 (Homo sapiens, UniProt Q9H2Z4 175-261, T231S)
T2 sequence: T1 sequence with L43P, T57S

NKX2-4 [4] = biological target: T3, NKX2-4 (Homo sapiens, UniProt Q9H2Z4 175-261)
T3 sequence: T1 sequence with L43P

NKX2-6 [5] = biological target: T4, NKX2-6 (Homo sapiens, UniProt A6NCS4 118-204, R150C)
T4 sequence: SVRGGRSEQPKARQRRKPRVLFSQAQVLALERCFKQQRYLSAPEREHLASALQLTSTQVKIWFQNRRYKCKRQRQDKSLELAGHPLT

NKX2-6 [6] = biological target: T5, NKX2-6 (Homo sapiens, UniProt A6NCS4 118-204)
T5 sequence: T4 sequence with C33R

NKX2-4 [7] = biological target: T6, NKX2-4 (Homo sapiens, UniProt Q9H2Z4 175-261, R246Q)
T6 sequence: T1 sequence with L43P, R72Q

NKX2-6 [8] = biological target: T7, NKX2-6 (Homo sapiens, UniProt A6NCS4 118-204, F151L)
T7 sequence: T4 sequence with C33R, F34L

NKX2-5 [9] = biological target: NKX2-5 (Homo sapiens, UniProt P52952 125-210)
NKX3-2 [10] = biological target: NKX3-2 (Homo sapiens, UniProt P78367 192-278, P234S)
NKX3-2 [11] = biological target: NKX3-2 (Homo sapiens, UniProt P78367 192-278)
VENTX [12] = biological target: T8, VENTX (Homo sapiens, UniProt O95231 78-163, R121Q)
T8 sequence: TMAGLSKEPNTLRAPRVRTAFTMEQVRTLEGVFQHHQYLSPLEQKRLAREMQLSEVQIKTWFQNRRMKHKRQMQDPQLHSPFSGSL

VENTX [13] = biological target: T9, VENTX (Homo sapiens, UniProt O95231 78-163)
T9 sequence: T8 sequence with Q44R

VENTX [14] = biological target: T10, VENTX (Homo sapiens, UniProt O95231 78-163, Y115F)
T10 sequence: T8 sequence with Y38F, Q44R

Chain of NKX2-5 (Homo sapiens, UniProt P52952 125-210, R139K) (P52952 125-210 R139K): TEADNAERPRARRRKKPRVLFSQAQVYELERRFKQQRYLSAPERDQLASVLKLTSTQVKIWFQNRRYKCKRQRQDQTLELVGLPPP
Chain of NKX2-5 (Homo sapiens, UniProt P52952 125-210) (P52952 125-210): as the sequence (P52952 125-210 R139K) above, with K15R counted along it
Chain of NKX3-2 (Homo sapiens, UniProt P78367 192-278, P234S) (P78367 192-278 P234S): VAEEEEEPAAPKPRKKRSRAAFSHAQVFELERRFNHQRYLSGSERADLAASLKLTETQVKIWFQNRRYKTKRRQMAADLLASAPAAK
Chain of NKX3-2 (Homo sapiens, UniProt P78367 192-278) (P78367 192-278): as the sequence (P78367 192-278 P234S) above, with S43P counted along it

Row | Sequence | binding signal (NKX2-5 [1]) | binding signal (NKX2-4 [2]) | binding signal (NKX2-4 [3]) | binding signal (NKX2-4 [4]) | binding signal (NKX2-6 [5]) | binding signal (NKX2-6 [6]) | binding signal (NKX2-4 [7]) | binding signal (NKX2-6 [8]) | binding signal (NKX2-5 [9]) | binding signal (NKX3-2 [10]) | binding signal (NKX3-2 [11]) | binding signal (VENTX [12]) | binding signal (VENTX [13]) | binding signal (VENTX [14])
1 | GCACTTGA | 13.2 upbm affinity estimate (log intensity, higher = more binding, comparable within an allelic series) | 12.8 upbm affinity estimate (log intensity, higher = more binding, comparable within an allelic series) | 13.2 upbm affinity estimate (log intensity, higher = more binding, comparable within an allelic series) | 12.6 upbm affinity estimate (log intensity, higher = more binding, comparable within an allelic series) | 12.1 upbm affinity estimate (log intensity, higher = more binding, comparable within an allelic series) | 13.9 upbm affinity estimate (log intensity, higher = more binding, comparable within an allelic series) | 13.4 upbm affinity estimate (log intensity, higher = more binding, comparable within an allelic series) | 11.4 upbm affinity estimate (log intensity, higher = more binding, comparable within an allelic series) | 13.1 upbm affinity estimate (log intensity, higher = more binding, comparable within an allelic series) |  |  |  |  | 
2 | AAGTGGAC | 12.5 upbm affinity estimate (log intensity, higher = more binding, comparable within an allelic series) | 12.4 upbm affinity estimate (log intensity, higher = more binding, comparable within an allelic series) | 12.9 upbm affinity estimate (log intensity, higher = more binding, comparable within an allelic series) |  | 11.8 upbm affinity estimate (log intensity, higher = more binding, comparable within an allelic series) | 13.4 upbm affinity estimate (log intensity, higher = more binding, comparable within an allelic series) |  | 10.4 upbm affinity estimate (log intensity, higher = more binding, comparable within an allelic series) | 12.4 upbm affinity estimate (log intensity, higher = more binding, comparable within an allelic series) | 12.7 upbm affinity estimate (log intensity, higher = more binding, comparable within an allelic series) | 12.8 upbm affinity estimate (log intensity, higher = more binding, comparable within an allelic series) |  |  | 
3 | ACGGCCTG | 8.92 upbm affinity estimate (log intensity, higher = more binding, comparable within an allelic series) | 9.73 upbm affinity estimate (log intensity, higher = more binding, comparable within an allelic series) | 9.59 upbm affinity estimate (log intensity, higher = more binding, comparable within an allelic series) | 9.65 upbm affinity estimate (log intensity, higher = more binding, comparable within an allelic series) |  |  | 9.71 upbm affinity estimate (log intensity, higher = more binding, comparable within an allelic series) |  | 8.81 upbm affinity estimate (log intensity, higher = more binding, comparable within an allelic series) |  |  |  |  | 
4 | CACTCGAA | 12 upbm affinity estimate (log intensity, higher = more binding, comparable within an allelic series) | 12.5 upbm affinity estimate (log intensity, higher = more binding, comparable within an allelic series) | 13 upbm affinity estimate (log intensity, higher = more binding, comparable within an allelic series) | 12.5 upbm affinity estimate (log intensity, higher = more binding, comparable within an allelic series) |  |  | 13.1 upbm affinity estimate (log intensity, higher = more binding, comparable within an allelic series) |  | 11.9 upbm affinity estimate (log intensity, higher = more binding, comparable within an allelic series) |  |  |  |  | 
5 | CCTCTTGA | 12.5 upbm affinity estimate (log intensity, higher = more binding, comparable within an allelic series) | 12.7 upbm affinity estimate (log intensity, higher = more binding, comparable within an allelic series) | 13 upbm affinity estimate (log intensity, higher = more binding, comparable within an allelic series) | 12.5 upbm affinity estimate (log intensity, higher = more binding, comparable within an allelic series) | 11.7 upbm affinity estimate (log intensity, higher = more binding, comparable within an allelic series) | 13.4 upbm affinity estimate (log intensity, higher = more binding, comparable within an allelic series) | 13.2 upbm affinity estimate (log intensity, higher = more binding, comparable within an allelic series) | 10.5 upbm affinity estimate (log intensity, higher = more binding, comparable within an allelic series) | 12.5 upbm affinity estimate (log intensity, higher = more binding, comparable within an allelic series) |  |  |  |  | 
6 | AAGTGCCC | 12.4 upbm affinity estimate (log intensity, higher = more binding, comparable within an allelic series) | 12.5 upbm affinity estimate (log intensity, higher = more binding, comparable within an allelic series) | 12.8 upbm affinity estimate (log intensity, higher = more binding, comparable within an allelic series) | 12.3 upbm affinity estimate (log intensity, higher = more binding, comparable within an allelic series) | 11.6 upbm affinity estimate (log intensity, higher = more binding, comparable within an allelic series) |  | 13 upbm affinity estimate (log intensity, higher = more binding, comparable within an allelic series) | 10.8 upbm affinity estimate (log intensity, higher = more binding, comparable within an allelic series) | 12.4 upbm affinity estimate (log intensity, higher = more binding, comparable within an allelic series) | 12.9 upbm affinity estimate (log intensity, higher = more binding, comparable within an allelic series) | 12.9 upbm affinity estimate (log intensity, higher = more binding, comparable within an allelic series) |  |  | 
7 | CCGACCTC | 8.77 upbm affinity estimate (log intensity, higher = more binding, comparable within an allelic series) |  |  |  |  |  |  |  | 8.83 upbm affinity estimate (log intensity, higher = more binding, comparable within an allelic series) |  |  | 7.98 upbm affinity estimate (log intensity, higher = more binding, comparable within an allelic series) | 7.99 upbm affinity estimate (log intensity, higher = more binding, comparable within an allelic series) | 8.1 upbm affinity estimate (log intensity, higher = more binding, comparable within an allelic series)
8 | CACGGGCC | 8.73 upbm affinity estimate (log intensity, higher = more binding, comparable within an allelic series) |  |  |  |  |  |  |  | 8.71 upbm affinity estimate (log intensity, higher = more binding, comparable within an allelic series) |  |  | 7.96 upbm affinity estimate (log intensity, higher = more binding, comparable within an allelic series) | 8.01 upbm affinity estimate (log intensity, higher = more binding, comparable within an allelic series) | 7.92 upbm affinity estimate (log intensity, higher = more binding, comparable within an allelic series)
9 | ATCGGTGG | 8.85 upbm affinity estimate (log intensity, higher = more binding, comparable within an allelic series) | 9.32 upbm affinity estimate (log intensity, higher = more binding, comparable within an allelic series) | 9.63 upbm affinity estimate (log intensity, higher = more binding, comparable within an allelic series) | 9.38 upbm affinity estimate (log intensity, higher = more binding, comparable within an allelic series) |  |  | 9.32 upbm affinity estimate (log intensity, higher = more binding, comparable within an allelic series) |  | 8.79 upbm affinity estimate (log intensity, higher = more binding, comparable within an allelic series) |  |  |  |  | 
